Results: PubChem BioAssay (NCI)
This is part of a sample that, as a whole, favours compounds with a hit. Of some 83,000 tested, about 20% had one in any assay.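 Interpretation: 100, growth as untreated; towards 0, rising growth inhibition; 0, no net growth; 0 to -100, cell death. Compounds scoring below 10 were considered active.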 Activity calls are given as the source filed them.

Columns and labels:
Experiment in all cases: NCI-60 one-dose screen, 48 h (100 = growth as untreated, 0 = no growth, -100 = all killed)
Conditions in all cases: 10 µM
[1] = tested on: DU-145 prostate
[2] = tested on: K-562 leukemia
[3] = tested on: MALME-3M melanoma
[4] = tested on: MDA-MB-231 breast
[5] = tested on: RXF 393 renal
[6] = tested on: SF-268 CNS
[7] = tested on: SF-295 CNS
[8] = tested on: SF-539 CNS
[9] = tested on: UACC-257 melanoma
[10] = tested on: M14 melanoma
[11] = tested on: HCT-15 colon
[12] = tested on: U251 CNS
[13] = tested on: PC-3 prostate
[14] = tested on: SK-MEL-5 melanoma
[15] = tested on: UACC-62 melanoma
[16] = tested on: LOX IMVI melanoma
[17] = tested on: SK-MEL-28 melanoma
[18] = tested on: SNB-75 CNS
[19] = tested on: SNB-19 CNS

Measured: growth

Cn1c([N+](=O)[O-])cnc1C=C1C(=O)c2ccccc2C1=O
active: [5] 4.59%
inactive: [1] 46.5% | [2] 15.8% | [3] 42.5% | [4] 45.6% | [6] 17.7% | [7] 110% | [8] 17.7% | [9] 37.4% | [10] 19.3% | [11] 23.2% | [12] 57.2% | [13] 60.1% | [14] 42.6% | [15] 17.5% | [16] 21.7% | [17] 39.2%

c1ccc(C2CCCCC2)c(OCCCCCN2CCNCC2)c1
inactive: [1] 72.8% | [3] 43% | [4] 15.9% | [5] 36.4% | [6] 70.7% | [7] 63.5% | [8] 68.7% | [9] 19.9% | [18] 48.3% | [12] 26.1% | [13] 43.6% | [14] 16.5%
active: [2] -13.1% | [10] -66.5% | [11] -34.7% | [15] -51.3% | [16] -35% | [17] -15.8%

CNC(=S)Sc1ccc([N+](=O)[O-])cc1[N+](=O)[O-]
inactive: [1] 38.1% | [3] 87.1% | [4] 50.8% | [5] 97.4% | [6] 94.2% | [7] 95.1% | [8] 25.9% | [9] 62.5% | [10] 24.3% | [11] 36.8% | [18] 88.1% | [19] 94.3% | [12] 72.5% | [13] 84.4% | [14] 44.8% | [15] 81.6% | [16] 19.3% | [17] 66.1%
active: [2] 7.74%

CCOC(=O)Nc1ccc2c(c1)C(=O)N(CCOC)c1ccccc1O2
inactive: [1] 43.8% | [2] 20.3% | [3] 61.2% | [4] 62.3% | [5] 56% | [6] 56.9% | [7] 28.8% | [8] 30.3% | [9] 61.7% | [10] 19.8% | [11] 26.1% | [18] 31.9% | [19] 54.5% | [12] 39.3% | [13] 38.4% | [14] 12.3% | [15] 30.6% | [16] 38.7% | [17] 62.9%

CCN1CCN(c2nc(NNC(=O)c3cccc(OC)c3)nc(N3CCN(C(c4ccccc4)c4ccccc4)CC3)n2)CC1
inactive: [1] 81.4% | [2] 16.5% | [4] 71.9% | [5] 56.1% | [6] 80.9% | [7] 84% | [8] 71.6% | [9] 45.9% | [11] 15.4% | [18] 61.9% | [19] 78.1% | [12] 41.8% | [13] 41.9% | [14] 53.5% | [15] 73.5% | [17] 63.2%
active: [3] -79.5% | [10] -43.2% | [16] 7.34%
